Compound activity as filed in PubChem.
RXFP1 agonist: activates the human relaxin receptor RXFP1. HEK293T-RXFP1 cAMP TR-FRET, 30 min; response scale: percent of porcine relaxin response, buffer zero. Potency, µM (titrated, usually from 57.5 µM), most hits filed as activators. Q9HBX9. 370,000 tested, 0.3% active. AID 2676; note: nearly all actives have a fitted effect of over 60% in size
Target sequence (Q9HBX9 whole entry, looked up): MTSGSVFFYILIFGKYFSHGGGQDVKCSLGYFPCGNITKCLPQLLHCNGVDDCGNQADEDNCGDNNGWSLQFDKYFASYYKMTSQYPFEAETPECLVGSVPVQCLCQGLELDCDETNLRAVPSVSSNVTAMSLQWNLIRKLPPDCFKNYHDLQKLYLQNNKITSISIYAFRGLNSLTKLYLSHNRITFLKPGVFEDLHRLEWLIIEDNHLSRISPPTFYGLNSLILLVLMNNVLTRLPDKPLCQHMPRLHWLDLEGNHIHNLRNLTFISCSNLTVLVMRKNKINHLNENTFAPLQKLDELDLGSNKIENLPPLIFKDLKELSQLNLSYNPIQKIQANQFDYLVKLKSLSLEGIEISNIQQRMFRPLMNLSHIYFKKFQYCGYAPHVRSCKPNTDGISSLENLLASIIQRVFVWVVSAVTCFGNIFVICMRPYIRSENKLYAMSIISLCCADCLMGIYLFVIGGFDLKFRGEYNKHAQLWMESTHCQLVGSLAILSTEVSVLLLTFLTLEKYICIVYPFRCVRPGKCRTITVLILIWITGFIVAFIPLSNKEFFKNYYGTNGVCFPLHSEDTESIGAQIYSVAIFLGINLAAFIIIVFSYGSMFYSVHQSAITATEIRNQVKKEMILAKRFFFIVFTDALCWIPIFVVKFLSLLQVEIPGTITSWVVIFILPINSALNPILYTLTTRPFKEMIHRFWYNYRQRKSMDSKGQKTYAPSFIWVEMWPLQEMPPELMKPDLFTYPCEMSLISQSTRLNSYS
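HEK293T cells stably expressing RXFP1 were pretreated with the PDE4 inhibitor Ro 20174, exposed to compounds for 30 min at 37C, lysed, and cAMP was read by TR-FRET. Data normalized to buffer (basal) and 29 nM porcine relaxin (100%).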
CCT modulator: changes cytosolic chaperonin activity; 360,000 tested, 0.3% active; purified chaperonin ATPase assay, HTRF ADP detection, 30 min; AID 651819; activity change, % (no concentration beside the values), hits read low; in the data active = activity change below about -30%
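Nucleotide hydrolysis assay: TRiC at 20–40 nM final (set by batch activity) with 10 uM ATP, 30 min at 37 °C, in presence of 76 uM compound. Detection by competitive ADP HTRF, 30 min ambient.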
gsp antagonist: antagonists of gsp mutant (McCune-Albright syndrome); Potency, µM (highest dose often 76.9 µM), actives largely listed as inhibitors; AID 624288; gsp-mutant cells, cAMP HTRF, 30 min; 340,000 tested, 0.4% active; calls by dose curve; cell line not stated here;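 note: intracellular cAMP measured with PDE inhibitor Ro 20-1724 present during compound exposure; nearly all actives have a fitted effect of over 65% in size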
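G418-selected cells were plated in DMEM/10% FBS for 16-24 h at 37C, then treated with compounds plus the PDE inhibitor […] (300 uM solution added) for 30 min at 37C. Intracellular cAMP was measured by HTRF after 30 min lysis at room temperature.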
RXFP1 antag: antagonists of human relaxin receptor RXFP1; activity change, negative = inhibition, % at 57.5 µM; 350,000 tested, 0.59% active; HEK293-RXFP1, relaxin-stimulated cAMP HTRF, 30 min; hits give low values;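 active = activity change of -60% or lower, but not beyond a set lower limit; inconclusive = change between -60% and -40%, or beyond the set limit; inactive = change above -40%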
gsp ag: agonists of gsp mutant (McCune-Albright syndrome); AID 624287; gsp mutant cells, cAMP HTRF, 30 min; Potency, µM (doses to about 76.9 µM), hits mostly activators; 340,000 tested, 0.13% active; active = well fitted activation curve with a large enough effect; inconclusive = small, poorly fitted or top-dose-only effect, or another doubt; inactive = no such curve, though single readings can be large or run the other way; cell line not stated here;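 note: phosphodiesterase inhibitor Ro 20-1724 added with compounds to block cAMP breakdown; nearly all actives have a fitted effect of over 60% in size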
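Cells in DMEM/10% FBS with G418 were pretreated with compounds in DMSO plus […] (300 uM stock) for 30 min at 37C. cAMP was measured by HTRF (cAMP-d2 plus anti-cAMP antibody-K) after 30 min at room temperature.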
MmCpn inh: inhibitors of Methanococcus maripaludis chaperonin TRiC (MmCpn); purified Mm-Cpn ATPase, ADP Transcreener TR-FRET; Potency, µM (series often up to 76.9 µM), actives largely listed as inhibitors; 330,000 tested, 0.031% active; AID 504842; note: nearly all actives have a fitted effect of over 80% in size
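Compound-treated chaperonin, 25 nM final, turns over 10 uM ATP at 37°C for 30 min following a 10 min preincubation; ADP generated competes with ADP-d2 for Eu-cryptate antibody, lowering FRET.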
Of the large screens only hits and unclear results are named; the others gave an inactive call; ! = not confirmed by another sample. Rows were chosen to be rich in hits. Some 1.2% of all compounds tested hit in one or more screens of this group. Unless noted, calls come from the whole dose curve; as a rule, active = well fitted curve in the direction sought with a large enough effect; inconclusive = small, poorly fitted or top-dose-only effect, or another doubt; inactive = no such curve, though single readings can be large; an effect the other way counts as inactive or inconclusive.

C[C@H](CO)N1C[C@H](C)[C@H](CN(C)C(=O)N[C@H](C)c2ccccc2)OCc2ccccc2-c2c(n(C)c3ccccc23)C1=O	none (no result: RXFP1 agonist, gsp antagonist, MmCpn inh)
CCN1C(=O)C(=C2C=C(C)N(Cc3ccco3)C(C)=C2)C(=O)N(CC)C1=S	RXFP1 agonist 28µM, gsp ag inconclusive
CC(C)(C)NC[C@H](O)c1ccc(O)cc1Cl	none (no result: RXFP1 agonist, CCT modulator, gsp antagonist, gsp ag, MmCpn inh)
COc1cccc2c1C(=O)c1c(O)c3c(c(O)c1C2=O)C[C@@](O)(C(=O)CO)CC3OC1CC(N2CCOC(OC)C2)C(O)C(C)O1 (some centres undefined)	none (no result: RXFP1 agonist, CCT modulator, gsp antagonist, gsp ag, MmCpn inh)
CN(CC(=O)Nc1cccc(F)c1)CC(=O)Nc1cccc(S(=O)(=O)N(C)c2ccccc2)c1	gsp antagonist 50µM (no result: RXFP1 agonist, MmCpn inh)
N#CC1=C(N)Oc2c(c(=O)sc3ccccc23)C1c1cccnc1 (centres undefined)	CCT modulator -43
CCN(C1CCCCC1)S(=O)(=O)c1ccc(S(=O)(=O)N(CC(=O)Nc2ccccc2)C2CC2)cc1	MmCpn inh inconclusive
Nc1c(C(=O)OC2CCCCC2)c2nc3ccccc3nc2n1CC1CCCO1 (centres undefined)	gsp antagonist inconclusive, RXFP1 antag -62
C[n+]1ccc(-c2ccccc2)c2ccccc21	CCT modulator -32 (no result: RXFP1 antag, gsp ag)
Cc1[nH]c(=S)c(C#N)c2c1CCCC2	RXFP1 agonist inconclusive, gsp ag 14µM
O=C(c1cc(F)ccc1F)C1CCCN(CCCc2ccccc2)C1 (centres undefined)	CCT modulator -30
COc1nn(CSP(=S)(OC)OC)c(=O)s1	none (no result: RXFP1 agonist, CCT modulator, gsp antagonist, gsp ag, MmCpn inh)
ClCCN1CCCC1	none (no result: RXFP1 agonist, CCT modulator, gsp antagonist, gsp ag, MmCpn inh)
O=C(c1cc(F)ccc1F)C1CCCN(Cc2cccc(Cl)c2)C1 (centres undefined)	none
CN1CC[C@]23c4c5ccc(O)c4OC2[C@H](O)C=CC3[C@H]1C5 (some centres undefined)	none (no result: RXFP1 agonist, RXFP1 antag, gsp ag)
COc1ccc(NC(=O)c2ccc(=O)[nH]c2)cc1S(=O)(=O)N1CCOCC1	none
C=CCN1C(=O)NC(=O)/C(=C\c2ccc(-c3ccccc3[N+](=O)[O-])o2)C1=O	RXFP1 antag -101
CCN(CC)C(=O)c1ccc(NC(=O)CCn2nc(-c3ccc(C)cc3)c3ccccc3c2=O)cc1	RXFP1 antag -79 (no result: CCT modulator, gsp antagonist, gsp ag, MmCpn inh)
CC[n+]1c(-c2ccccc2)c2cc(N)ccc2c2ccc(N)cc21	gsp antagonist inconclusive, RXFP1 antag -85! (no result: RXFP1 agonist, MmCpn inh)
CC[N+]1(CC)CCC(OC(=O)C(O)(c2ccccc2)c2ccccc2)C1 (centres undefined)	none (no result: RXFP1 agonist, CCT modulator, gsp antagonist, gsp ag, MmCpn inh)
C[C@]12Cc3cn[nH]c3C[C@@H]1CC[C@@H]1[C@@H]2CC[C@@]2(C)[C@H]1CC[C@]2(C)O	none (no result: RXFP1 agonist, CCT modulator, gsp antagonist, gsp ag, MmCpn inh)
CCN(CC)C(=O)[C@@H]1C=C2c3cccc4[nH]cc(c34)C[C@H]2N(C)C1	none (no result: RXFP1 agonist, CCT modulator, gsp antagonist, gsp ag, MmCpn inh)
CC(C(O)c1ccccc1)N(C)C/C=C/c1ccccc1 (centres undefined)	none (no result: RXFP1 agonist, CCT modulator, gsp antagonist, gsp ag, MmCpn inh)
CN(C)c1ccc(/C=C/c2cc[n+](C)c3ccccc23)cc1	gsp antagonist inconclusive, RXFP1 antag -95!, MmCpn inh inconclusive
CCOC(=O)CC1c2ccccc2-n2nncc2CN1C (centres undefined)	CCT modulator -86 (no result: RXFP1 agonist, RXFP1 antag, gsp ag, MmCpn inh)
Fc1cc(Br)ccc1CBr	none (no result: RXFP1 agonist, CCT modulator, gsp antagonist, gsp ag, MmCpn inh)
Cc1oc(-c2ccccc2)nc1CN1C(=O)C(C)N=C(c2ccccc2F)c2cc(Cl)ccc21 (centres undefined)	gsp antagonist inconclusive (no result: RXFP1 antag)
CC(C)(N)Cc1ccccc1Cl	none (no result: RXFP1 agonist, CCT modulator, gsp antagonist, gsp ag, MmCpn inh)
O=C1NC(=O)C(=Cc2ccccc2OCCOc2ccc([N+](=O)[O-])cc2)C(=O)N1	CCT modulator -32
COc1ccccc1OCCCn1cc(C(=O)C2CC2)c2ccccc21	gsp antagonist 45µM
O=C(O)COc1ccc(Cl)cc1Cl	none (no result: RXFP1 agonist, MmCpn inh)
COc1cccc(-n2c(/C=C/c3ccccn3)nc3ccccc3c2=O)c1	none
O=C1NC(=O)N(Cc2ccc(F)cc2)C(=O)/C1=C\c1ccc(N2CCCC2)cc1	none
